# Structures can show the parent of a compound that is named as a salt. ± gives the standard deviation of the averaged measurements.
# Assays:
# [1] = test system: Saccharomyces cerevisiae BY4741 SeMeCo community; experiment: mean cell size (pixel area) (pixels); higher = larger cells; details: 10 µM; 24 h; SM minimal medium
# How it was run: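 Yeast cells were fixed with paraformaldehyde, imaged by automated confocal microscopy and analysed in Harmony to obtain mean cell pixel area per well. They came from a four-plasmid fluorescent Saccharomyces cerevisiae BY4741 community, each plasmid complementing one auxotrophy and carrying a fluorescent marker. Before imaging, 70 µl of culture at OD600 = 0.3 was incubated for 24 h in SM medium in 384-well plates predosed acoustically with drug (final 10 µM). Values are means of 3 replicates. Same SeMeCo high-content imaging drug screen: Selleck FDA-approved drugs at 10 µM, 24 h in SM medium, 384-well plates, 3 replicates.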
# [2] = test system: Saccharomyces cerevisiae BY4741 SeMeCo community; experiment: z-score of prototroph abundance vs DMSO median; higher = larger share of this subpopulation than in DMSO controls; details: 10 µM; 24 h; SM minimal medium; subpopulation (auxotrophy): Prototroph
# How it was run: (§1)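 Automated confocal microscopy of paraformaldehyde-fixed cells was used to follow a Saccharomyces cerevisiae BY4741 community carrying four plasmids, each restoring one auxotrophy and encoding a distinct fluorescent protein. The community was pre-grown overnight to OD600 1.0, diluted to 0.3, and added at 70 µl to 384-well plates acoustically predosed with library drugs (10 µM final) for 24 h of growth in minimal SM medium. Single-auxotroph fluorescent strains set thresholds and autofluorescence correction, and each subpopulation's abundance was scored as a z-score against the vehicle-well median.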
# [3] = test system: Saccharomyces cerevisiae BY4741 SeMeCo community; experiment: z-score of subpopulation abundance vs DMSO median, subpopulation auxotrophic for M; higher = larger share of this subpopulation than in DMSO controls; details: 10 µM; 24 h; SM minimal medium; subpopulation (auxotrophy): M
# How it was run: as §1
# [4] = test system: Saccharomyces cerevisiae BY4741 SeMeCo community; experiment: z-score of subpopulation abundance vs DMSO median, subpopulation auxotrophic for L; higher = larger share of this subpopulation than in DMSO controls; details: 10 µM; 24 h; SM minimal medium; subpopulation (auxotrophy): L
# How it was run: as §1
# [5] = test system: Saccharomyces cerevisiae BY4741 SeMeCo community; experiment: z-score of subpopulation abundance vs DMSO median, subpopulation auxotrophic for U; higher = larger share of this subpopulation than in DMSO controls; details: 10 µM; 24 h; SM minimal medium; subpopulation (auxotrophy): U
# How it was run: as §1
# [6] = test system: Saccharomyces cerevisiae BY4741 SeMeCo community; experiment: z-score of subpopulation abundance vs DMSO median, subpopulation auxotrophic for H; higher = larger share of this subpopulation than in DMSO controls; details: 10 µM; 24 h; SM minimal medium; subpopulation (auxotrophy): H
# How it was run: as §1
# [7] = test system: Saccharomyces cerevisiae BY4741 SeMeCo community; experiment: z-score of subpopulation abundance vs DMSO median, subpopulation auxotrophic for LU; higher = larger share of this subpopulation than in DMSO controls; details: 10 µM; 24 h; SM minimal medium; subpopulation (auxotrophy): LU
# How it was run: as §1
# [8] = test system: Saccharomyces cerevisiae BY4741 SeMeCo community; experiment: z-score of subpopulation abundance vs DMSO median, subpopulation auxotrophic for HM; higher = larger share of this subpopulation than in DMSO controls; details: 10 µM; 24 h; SM minimal medium; subpopulation (auxotrophy): HM
# How it was run: as §1
# [9] = test system: Saccharomyces cerevisiae BY4741 SeMeCo community; experiment: z-score of subpopulation abundance vs DMSO median, subpopulation auxotrophic for HU; higher = larger share of this subpopulation than in DMSO controls; details: 10 µM; 24 h; SM minimal medium; subpopulation (auxotrophy): HU
# How it was run: as §1
# [10] = test system: Saccharomyces cerevisiae BY4741 SeMeCo community; experiment: z-score of subpopulation abundance vs DMSO median, subpopulation auxotrophic for HL; higher = larger share of this subpopulation than in DMSO controls; details: 10 µM; 24 h; SM minimal medium; subpopulation (auxotrophy): HL
# How it was run: as §1
# [11] = test system: Saccharomyces cerevisiae BY4741 SeMeCo community; experiment: z-score of subpopulation abundance vs DMSO median, subpopulation auxotrophic for HLM; higher = larger share of this subpopulation than in DMSO controls; details: 10 µM; 24 h; SM minimal medium; subpopulation (auxotrophy): HLM
# How it was run: as §1
# [12] = test system: Saccharomyces cerevisiae BY4741 SeMeCo community; experiment: z-score of subpopulation abundance vs DMSO median, subpopulation auxotrophic for HUM; higher = larger share of this subpopulation than in DMSO controls; details: 10 µM; 24 h; SM minimal medium; subpopulation (auxotrophy): HUM
# How it was run: as §1
# [13] = test system: Saccharomyces cerevisiae BY4741 SeMeCo community; experiment: z-score of subpopulation abundance vs DMSO median, subpopulation auxotrophic for LUM; higher = larger share of this subpopulation than in DMSO controls; details: 10 µM; 24 h; SM minimal medium; subpopulation (auxotrophy): LUM
# How it was run: as §1
# [14] = test system: Saccharomyces cerevisiae BY4741 SeMeCo community; experiment: z-score of subpopulation abundance vs DMSO median, subpopulation auxotrophic for HLUM; higher = larger share of this subpopulation than in DMSO controls; details: 10 µM; 24 h; SM minimal medium; subpopulation (auxotrophy): HLUM
# How it was run: as §1
# [15] = test system: Saccharomyces cerevisiae BY4741 SeMeCo community; experiment: z-score of subpopulation abundance vs DMSO median, subpopulation auxotrophic for UM; higher = larger share of this subpopulation than in DMSO controls; details: 10 µM; 24 h; SM minimal medium; subpopulation (auxotrophy): UM
# How it was run: as §1
# [16] = test system: Saccharomyces cerevisiae BY4741 SeMeCo community; experiment: z-score of subpopulation abundance vs DMSO median, subpopulation auxotrophic for LM; higher = larger share of this subpopulation than in DMSO controls; details: 10 µM; 24 h; SM minimal medium; subpopulation (auxotrophy): LM
# How it was run: as §1
Compound,mean cell size [1],z-score of prototroph abundance [2],z-score of subpopulation abundance [3],z-score of subpopulation abundance [4],z-score of subpopulation abundance [5],z-score of subpopulation abundance [6],z-score of subpopulation abundance [7],z-score of subpopulation abundance [8],z-score of subpopulation abundance [9],z-score of subpopulation abundance [10],z-score of subpopulation abundance [11],z-score of subpopulation abundance [12],z-score of subpopulation abundance [13],z-score of subpopulation abundance [14],z-score of subpopulation abundance [15],z-score of subpopulation abundance [16]
CN1CCOC(c2ccccc2)c2ccccc2C1 (configuration not stated) [Nefopam HCl],12.1 ± 0.25,0.32,0.02,-1.02,0.26,-0.62,0.08,-0.51,0.21,-0.63,-0.41,-0.51,-0.26,-0.19,–,–
COCCOC(=O)C1=C(C)NC(C)=C(C(=O)OC/C=C/c2ccccc2)C1c1cccc([N+](=O)[O-])c1 (configuration not stated) [Cilnidipine],12.3 ± 0.24,-0.13,-1.14,0.77,-0.53,1.28,0.17,0.7,0.24,0.94,-0.44,0.37,–,-0.48,-0.33,–
C[C@@H]1C/C=C/C=C/C=C/C=C/[C@H](O[C@@H]2O[C@H](C)[C@@H](O)[C@H](N)[C@@H]2O)C[C@@H]2O[C@](O)(C[C@@H](O)C[C@H]3O[C@@H]3/C=C/C(=O)O1)C[C@H](O)[C@H]2C(=O)O [Natamycin],12.31 ± 0.094,-16.3,-8.99,1.74,–,–,8.63,8.62,33.6,22.5,38.1,–,14.5,40.5,–,2.04
CCCOc1ccc2c(c1)CC[C@@H]1[C@@H]2CC[C@]2(C)[C@@H](OC)CC[C@@H]12 [Promestriene],12.5 ± 0.26,-1.13,1.08,0.77,0.31,0.19,0.62,–,0.21,0.84,0.48,1.7,1.34,0.24,1.71,0.33
CCOc1ccc2ccccc2c1C(=O)N[C@@H]1C(=O)N2[C@@H]1SC(C)(C)[C@@H]2C(=O)O [Nafcillin Sodium],12.2 ± 0.23,0.32,-0.26,0.95,–,-0.47,0.04,0.22,-0.72,-0.51,-0.71,–,0.08,–,-0.68,0.39
Cc1nnc(SCC2=C(C(=O)O)N3C(=O)[C@@H](NC(=O)Cn4cc(Cl)c(=O)c(Cl)c4)[C@H]3SC2)s1 [Cefazedone],12.5 ± 0.39,0.73,0.65,-0.83,-0.01,-0.61,-0.24,0.02,–,-1.2,-0.49,–,-1.02,-0.54,-0.27,-0.95
Cc1ccc(Nc2c(F)cccc2Cl)c(CC(=O)O)c1 [Lumiracoxib],12.9 ± 0.21,1.08,0.63,-1.37,-0.66,-0.79,-1.15,0,-1.07,-0.22,3.33,–,-0.56,-0.5,–,0.14
O=C1CN(/N=C/c2ccc(-c3ccc([N+](=O)[O-])cc3)o2)C(=O)N1 [Dantrolene sodium hemiheptahydrate],12.7 ± 0.17,1,3.93,1.44,-4.45,–,-1.88,1.38,-2.96,–,2.77,-1.65,-1.33,0.57,–,–
CCn1cc(C(=O)O)c(=O)c2cc(F)c(N3CCNCC3)cc21 [Norfloxacin],12.3 ± 0.21,–,0.77,-0.15,-0.7,0.31,-0.24,0.41,–,0.28,-0.51,0.46,-0.23,–,-0.54,0.65
COc1ccc2cc3[n+](cc2c1OC)CCc1cc2c(cc1-3)OCO2 [Berberine chloride],–,-0.22,0.33,0.44,-0.13,0.04,-0.32,-0.15,-0.79,–,-0.32,-0.38,-0.34,–,-0.09,0.14
CO/N=C(\C(=O)N[C@@H]1C(=O)N2C(C(=O)[O-])=C(C[n+]3cccc4c3CCC4)CS[C@H]12)c1csc(N)n1 [Cefpirome sulfate],12.5 ± 0.22,-0.2,0.51,1.19,-0.71,0.64,-0.12,–,-0.75,-0.18,-0.14,0,0.18,–,0.21,0.27
CN(C)CCCC1(c2ccc(F)cc2)OCc2cc(C#N)ccc21 (configuration not stated) [Citalopram HBr],–,-0.34,-0.6,-0.17,1.58,0.36,0.92,–,0.64,-0.06,0.45,0.08,-0.03,1.38,–,-0.05
C[C@@H](O)[C@H]1C(=O)N2C(C(=O)O)=C(SCCNC=N)C[C@H]12 [Imipenem],12.26 ± 0.071,-0.79,0.92,-1.04,–,0.19,-0.16,–,-0.46,-0.18,0.25,–,0.35,-0.14,1.18,0.19
CCCCCC(=O)O[C@]1(C(C)=O)CC[C@H]2[C@@H]3CCC4=CC(=O)CC[C@]4(C)[C@H]3CC[C@@]21C [Hydroxyprogesterone caproate],12.47 ± 0.039,–,0.22,1.21,-0.21,1.49,0.72,–,–,1.2,0.65,1.38,1.15,0.74,0.42,1.5

# — the supplement of paper PMC8975748
